In PubChem BioAssay (NCATS):
Records with an inconclusive call do not appear. Calls of active or inactive are those of the source. Unless noted, calls follow the shape of the dose curve; as a rule, active = well fitted curve in the direction sought with a large enough effect; inconclusive = small, poorly fitted or top-dose-only effect, or another doubt; inactive = no such curve, though single readings can be large; an effect the other way counts as inactive or inconclusive.

Columns and labels:
[1] = Cell Viability - BJ (AID 421; calls by dose curve;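 also: potency is read from the fitted curve at half-maximal effect; cells exposed to compound for 40 hours at 37 °C before readout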); settings: BJ fibroblast viability, qHTS
Method in brief: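 Normal human BJ foreskin fibroblasts, 1500/well in complete medium, treated 40 hr at 37 °C. Cellular ATP by CellTiter-Glo luminescence; normalized to DMSO and 100 uM tamoxifen, AC50 from Hill fit.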

[2] = Cell Viability - Jurkat (AID 426;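 active = dose-dependent loss of cell ATP signal giving a full or clear fitted curve, ranked by lower potency value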; also: potency is read from the fitted curve at half-maximal effect); settings: qHTS
Method in brief: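 qHTS, 1536-well; Jurkat E6-1, 5000 cells/well, complete medium; cpd 40 hr, 37 °C; CellTiter-Glo 20 min RT; luminescence. AC50 by Hill fit.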

[3] = Cell Viability - HepG2 (AID 433; calls by dose curve;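 also: potency is read from the fitted curve at half-maximal effect; potency for ATP loss meaning cytotoxicity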); settings: qHTS
Method in brief: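 In this qHTS format, a 40 h, 37 °C compound incubation of HepG2 cells in complete medium precedes a 20 min CellTiter-Glo step at room temperature. Tamoxifen and doxorubicin serve as positive controls; Hill-equation fits yield AC50.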

[4] = Cell Viability - MRC5 (AID 434; calls by dose curve;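 also: potency is read from the fitted curve at half-maximal effect; potency reflects cytotoxicity seen as loss of intracellular ATP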); settings: MRC5 lung fibroblast viability, qHTS
Method in brief: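 MRC5 normal human lung fibroblasts, 1500 cells/well, exposed to compound for 40 hr at 37 C. Cellular ATP was read by CellTiter-Glo luminescence; data normalized to DMSO and 100 uM tamoxifen, with AC50 from Hill fits.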

[5] = Cell Viability - N2a (AID 540); settings: N2a mouse neuroblastoma cell viability; at 92.2 µM (top of the series);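 also: plate controls were DMSO alone for no effect and tamoxifen control for full effect; nearly all actives have a fitted effect of over 45% in size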
Method in brief: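 Luminescent ATP signal (CellTiter-Glo, 20 min at room temperature) served as the viability read-out after N2a cells were treated with compounds for 40 hours at 37 °C. Concentration-response data were fitted to the Hill equation for AC50.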

[6] = Cell Viability - Mesenchymal (AID 546);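 also: cells exposed to compound for 40 hours before reading; 0% = DMSO only and -100% = 100 µM tamoxifen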
Method in brief: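 Human kidney mesenchymal cells from normal renal glomeruli, 1000 cells/well, rested 5 hr at 37 °C, then treated 40 hr at 37 °C in complete medium. Cellular ATP read by CellTiter-Glo luminescence; AC50 from Hill-equation fits.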

[7] = Cellular Toxicity (caspase-3) HepG2 (AID 654);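 also: cells exposed to compound for 16 hours before reading; 0% = DMSO alone and 100% = caspase signal from 100 µM tamoxifen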
Method in brief: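 Cells plated 5 hr at 37 °C, compound added, incubated 16 hr at 37 °C. Caspase-Glo 3/7 reagent followed, 20 min at room temperature, then luminescence read. Activation scored as signal increase; AC50 from Hill fit.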

[8] = Cellular Toxicity (caspase-3) HUV-EC-C (AID 656);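 also: 0% = DMSO basal and 100% = 100 µM tamoxifen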
Method in brief: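 Concentration-dependent caspase 3/7 induction was assessed in HUV-EC-C cells exposed for 16 hours. Data scaled between DMSO and tamoxifen (100 uM) controls.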

[9] = Cellular Toxicity (caspase-3) SHSY5Y (AID 657)
Method in brief: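 Readout: caspase-cleaved peptide-aminoluciferin substrate driving luciferase light in SH-SY5Y neuroblastoma cells after 16 h treatment. Response normalized to DMSO and 10 uM staurosporine controls.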

[10] = Cellular Toxicity (caspase-3) BJ (AID 658);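 also: 0% = DMSO basal and 100% = 10 µM staurosporine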
Method in brief: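 BJ human foreskin fibroblasts, 1000 cells/well, treated 16 hours at 37 °C in complete medium; caspase 3/7 activity by Caspase-Glo luminescence after 1 hr at room temperature. Normalized to DMSO and 10 uM staurosporine; AC50 from Hill fits.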

[11] = Cellular Toxicity (caspase-3) MRC-5 (AID 659);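 also: 0% = DMSO basal and 100% = 10 µM staurosporine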
Method in brief: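 MRC-5 human normal lung fibroblasts, 1500 cells/well, treated 16 h at 37 °C in complete medium. Caspase 3/7 measured by Caspase-Glo luminescence after 1 h at room temperature. Normalized to DMSO and 10 uM staurosporine; AC50 from Hill fit.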

[12] = Cellular Toxicity (caspase-3) Mesangial (AID 660);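 also: combined caspase 3 and 7 activity read by Caspase-Glo luminescence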
Method in brief: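 Mesangial cells, 1000/well, 5 h settle at 37 °C; compound 16 h, 37 °C; Caspase-Glo 3/7 reagent 20 min RT; luminescence. Norm.: DMSO = 0%, tamoxifen 100 uM = 100%. AC50, Hill fit.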

[13] = Cellular Toxicity (caspase-3) SK-N-SH (AID 661);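 also: 0% = DMSO basal and 100% = 10 µM staurosporine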
Method in brief: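 Human neuroblastoma SK-N-SH, 1500 cells/well, 5 hr pre-incubation, then compound 16 hr, 37 °C. Caspase-Glo 3/7 reagent, 1 hr RT, luminescence. Norm. to DMSO/10 uM staurosporine; Hill-fit AC50.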

[14] = Cellular Toxicity (caspase-3) H-4-II-E (AID 663);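 also: cells exposed to compound for 16 hr before readout; 0% = DMSO basal and 100% = 100 µM tamoxifen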
Method in brief: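 Rat hepatoma H-4-II-E cells (1500/well) plated 5 hr, then exposed to compound titrations for 16 hr at 37 °C. Caspase-Glo 3/7 luminescence read after 20 min at RT; data normalized to DMSO and 100 uM tamoxifen, AC50 from Hill fits.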

[15] = Cellular Toxicity (caspase-3) Hek293 (AID 664);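 also: cells exposed to compound for 16 h at 37 °C before readout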
Method in brief: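 Cells plated, 5 hr at 37 °C; compounds added; 16 hr at 37 °C; Caspase-Glo 3/7 reagent, 20 min RT; luminescence read. Activation expressed relative to DMSO and 100 uM tamoxifen, AC50 by Hill model.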

[16] = Cellular Toxicity (caspase-3) N2a (AID 665);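 also: compound exposure lasted 16 h at 37 °C before readout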
Method in brief: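 N2a cells, 1500/well, 5 h settle at 37 °C; cpd 16 h, 37 °C; Caspase-Glo 3/7, 1 h RT; luminescence. Norm: DMSO = 0, 10 uM staurosporine = 100%. AC50, Hill fit.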

[17] = Cellular Toxicity (caspase-3) NIH 3T3 (AID 666);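 also: 0% = DMSO basal and 100% = 100 µM tamoxifen stimulation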
Method in brief: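 Luminescence from aminoluciferin released by caspase-3/7 cleavage of a peptide substrate served as read-out. Mouse fibroblast NIH 3T3 cells were exposed to compounds over a concentration range for 16 hours, and AC50 values came from standard Hill modelling.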

[18] = Cellular Toxicity (caspase-3) Renal Proximal Tubule (AID 667);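 also: cells exposed to compound for 16 hours at 37 °C before detection; 0% = DMSO basal and 100% = 10 µM staurosporine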
Method in brief: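 Caspase-Glo 3/7 read-out, rat primary kidney proximal tubule cells. Compound exposure 16 h, 37 °C; detection after 1 h at RT. Activity scaled to DMSO and 10 uM staurosporine.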

[19] = Cell Viability - LYMP2-001 (AID 921);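 also: 0% = DMSO only and full inhibition = tetraoctylammonium bromide control wells; nearly all actives have a fitted effect of over 70% in size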
Method in brief: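 A lymphoblastoid cell line of human origin was treated with library compounds across a concentration series for 24 hours, and viable cell number was estimated from ATP-driven luciferase light output. Hill modeling gave AC50.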

[20] = Confirmation and Secondary Assay for Modulators of Hemoglobin Beta Chain Splicing at IVS2 705 locus (AID 930);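 also: HeLa cells stably expressing the EGFP-705 splicing reporter; GFP fluorescence per well restored by corrected splicing of the IVS2-705 intron in EGFP; % of control where 0% means no effect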
Method in brief: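 First, HeLa EGFP-705 cells are seeded at 500/well in Optimem with 2% FCS and left overnight. Next, compound or DMSO is added for 2 days. Finally wells are laser-scanned and total peak GFP intensity scored.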

[21] = MultiTox-Fluor Cytotoxicity Assay - LYMP1-001 - Dead Cells (AID 946)
Method in brief: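 LYMP1-001 lymphoblastoid cells (2500/well) treated 16 h at 37 C. Dead-cell protease cleavage of bis-AAF-R110 read at Ex/Em 485/520. Normalized to DMSO and 15 uM tetraoctylammonium bromide; AC50 from Hill fits.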

[22] = MultiTox-Fluor Cytotoxicity Assay - LYMP1-001 - Live Cells (AID 947);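 also: 0% = DMSO only and full inhibition = tetraoctylammonium bromide control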
[23] = Cell Viability - LYMP1-002 - Assay at 16 hr (AID 948);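 also: 0% = DMSO alone and full effect = 92 µM tetraoctylammonium bromide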
Method in brief: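 In this qHTS, lymphoblastoid LYMP1-002 cells (human) receive compounds for 16 hr at 37 C. Viability is taken from CellTiter-Glo ATP luminescence, and AC50 derives from standard Hill fits.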

[24] = MultiTox-Fluor Cytotoxicity Assay - LYMP1-002 - Live Cells (AID 955); also: % is scaled to controls: 0 for no effect and ±100 for the full control effect
Method in brief: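 Read-out is live-cell protease activity (cell-permeant GF-AFC substrate, fluorescence Ex/Em=405/510), where a decrease indicates acute toxicity. Human lymphoblastoid cells were treated 16 hours at 37 C in a concentration series, and AC50 values came from standard Hill modelling.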

[25] = MultiTox-Fluor Cytotoxicity Assay - LYMP1-002 - Dead Cells (AID 960); also: nearly all actives have a fitted effect of over 60% in size
Method in brief: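 LYMP1-002 cells 2500/well; 5 hr 37 C pre-incubation; compound 16 hr 37 C; MultiTox-Fluor reagent 60 min RT; dead-cell fluor Ex/Em 485/520. Norm. to DMSO (0%) vs 15 uM tetraoctylammonium bromide (100%); Hill AC50.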

[26] = MultiTox-Fluor Cytotoxicity Assay - LYMP1-003 - Live Cells (AID 962);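 also: 0% = DMSO only and full loss = 92 µM tetraoctylammonium bromide; cytotoxic hits lower the live-cell protease signal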
Method in brief: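 qHTS, 1536-well; 2500 cells/well LYMP1-003; 5 hr 37 C settle; cpd 16 hr 37 C; MultiTox-Fluor reagent 60 min RT; live-cell protease fluor. 405/510; Hill-fit AC50; tetraoctylammonium bromide pos. ctrl.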

[27] = Cell Viability - LYMP1-003 - Assay at 24 hr (AID 963);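 also: plate controls were DMSO only for no effect and tetraoctylammonium bromide positive control for full effect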
Method in brief: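 Cells seeded at 2500/well, 5 hr at 37 C; compounds added; 24 hr at 37 C; CellTiter-Glo added, 30 min room temperature; luminescence read. Decrease in ATP taken as cytotoxicity, AC50 from Hill modelling.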

[28] = Cell Viability - LYMP1-003 - Assay at 40 hr (AID 964); also: % is scaled to controls: 0 for no effect and ±100 for the full control effect; nearly all actives have a fitted effect of over 60% in size
Method in brief: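 Cells were seeded at 2500 per well and incubated 5 hr at 37 C. Compounds were added across a concentration series and left 40 hr at 37 C. CellTiter-Glo was added for 30 min at room temperature before luminescence reading.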

[29] = Cell Viability - LYMP2-003 (AID 965);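 also: cells exposed to compounds for 24 h before reading; 0% = DMSO only and full effect = 92 µM tetraoctylammonium bromide; nearly all actives have a fitted effect of over 50% in size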
Method in brief: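 qHTS, human lymphoblastoid line, 2500 cells/well, complete medium. 24 h drug, 37 C. ATP-based luminescent readout; Hill-fit AC50.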

[30] = Cell Viability - LYMP2-004 (AID 966);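 also: plate controls were DMSO only for no effect and tetraoctylammonium bromide control for full effect; nearly all actives have a fitted effect of over 65% in size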
Method in brief: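 Cells seeded 2500/well, rested 5 hr at 37 C, dosed across a concentration series, incubated 24 hr at 37 C, then CellTiter-Glo added for 30 min at room temperature and luminescence read. Hill fitting gave AC50.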

[31] = Cell Viability - LYMP2-005 (AID 967);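 also: plate controls were DMSO only for no effect and 92 µM tetraoctylammonium bromide control for full effect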
Method in brief: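 Luciferase-based ATP quantitation served as the viability measure in human lymphoblastoid LYMP2-005 cells exposed to test compounds for 24 h at 37 C in complete culture medium. Potency (AC50) was obtained by fitting concentration-response curves with the Hill equation.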

[32] = Cell Viability - LYMP2-009 (AID 968);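 also: 0% = DMSO alone and the full-kill end = tetraoctylammonium bromide at 92 µM; nearly all actives have a fitted effect of over 55% in size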
[33] = Cell Viability - LYMP2-011 (AID 969);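 also: 0% = DMSO only and full inhibition = 92 µM tetraoctylammonium bromide; nearly all actives have a fitted effect of over 60% in size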
Method in brief: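 2500 cells/well, 5 hr 37 C; compound added, 24 hr 37 C; CellTiter-Glo 30 min RT; luminescence. qHTS concentration-response, Hill-equation AC50. Tetraoctylammonium bromide positive control.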

[34] = Cell Viability - LYMP2-013 (AID 970);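 also: 0% = DMSO only and full inhibition = tetraoctylammonium bromide control; nearly all actives have a fitted effect of over 55% in size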
Method in brief: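 qHTS; 2500 lymphoblastoid cells/well; 5 hr 37 C settle; cpd 24 hr 37 C; CellTiter-Glo, 30 min RT; luminescence. AC50 = Hill fit.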

[35] = Cell Viability - LYMP2-015 (AID 971);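 also: 0% = DMSO only and full effect = 92 µM tetraoctylammonium bromide; nearly all actives have a fitted effect of over 55% in size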
Method in brief: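 Luminescent ATP read-out (CellTiter-Glo) served as the viability measure after lymphoblastoid cells were exposed to compounds for 24 hours at 37 C. Concentration-response data were fitted with the Hill equation to give AC50.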

[36] = Cell Viability - LYMP2-017 (AID 972); also: % is scaled to controls: 0 for no effect and ±100 for the full control effect; nearly all actives have a fitted effect of over 55% in size
Method in brief: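 2500 cells/well, 5 h 37 C; cpd 24 h 37 C in complete medium; CellTiter-Glo, 30 min RT; luminescence (ATP). AC50 via Hill fit, qHTS.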

[37] = Cell Viability - LYMP2-021 (AID 974)
Method in brief: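 Plate 2500 lymphoblastoid cells per well and incubate 5 hr at 37 C. Add compounds over a concentration range and incubate 24 hr at 37 C. Add CellTiter-Glo, wait 30 min at room temperature, read luminescence.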

[38] = Cell Viability - LYMP2-023 (AID 975)
Method in brief: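 2500 cells/well, 5 hr 37 C; cpd 24 hr 37 C; CellTiter-Glo, 30 min RT; luminescence. qHTS conc-response, Hill fit -> AC50. Pos ctrl tetraoctylammonium bromide.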

[39] = Cell Viability - LYMP2-025 (AID 976);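 also: plate controls were DMSO only for no effect and tetraoctylammonium bromide control for full effect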
Method in brief: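 Seed 2500 LYMP2-025 cells/well; 5 hr at 37 C; add compound; 24 hr at 37 C; add CellTiter-Glo; 30 min RT; read luminescence. AC50 from Hill-modelled concentration-response.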

[40] = Cell Viability - LYMP2-002 (AID 977);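 also: compound exposure lasted 24 h at 37 °C; plate controls were DMSO only for no effect and 92 µM tetraoctylammonium bromide for full effect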
Method in brief: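 Human lymphoblastoid LYMP2-002 cells, 2500 per well, exposed to compounds for 24 h at 37 C in complete medium; viability read as intracellular ATP by CellTiter-Glo luminescence, AC50 from Hill fits.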

[41] = Cell Viability - LYMP2-006 (AID 978); also: % is scaled to controls: 0 for no effect and ±100 for the full control effect; nearly all actives have a fitted effect of over 60% in size
Method in brief: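 In this cytotoxicity screen, the human lymphoblastoid line grew in complete medium with test compounds for 24 hr at 37 C. Cellular ATP served as the viability signal.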

[42] = Cell Viability - LYMP2-007 (AID 979)
Method in brief: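 Luminescent ATP signal (CellTiter-Glo) serves as the viability read-out after 24 hr compound treatment of lymphoblastoid cells in complete medium at 37 C. Concentration-response data were fitted to the Hill equation to give AC50 values.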

[43] = Cell Viability - LYMP2-010 (AID 981)
Method in brief: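 Luminescent ATP signal (CellTiter-Glo) served as the viability read-out. Cells of the human lymphoblastoid line were treated with compound over a concentration range for 24 hours at 37 C, and AC50 values came from Hill-equation modeling.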

[44] = Cell Viability - LYMP2-012 (AID 982)

Oc1c(Cl)c(Cl)c(Cl)c(Cl)c1Cl
inactive: Potency [1] > 92 µM | Potency [3] > 92 µM | Potency [4] > 92 µM | outcome [6] | outcome [7] | outcome [8] | outcome [9] | outcome [10] | outcome [11] | outcome [12] | outcome [13] | outcome [14] | outcome [15] | outcome [16] | outcome [17] | outcome [18] | outcome [19] | outcome [20] | Potency [21] | outcome [22] | outcome [23] | outcome [24] | Potency [25] | outcome [26] | outcome [27] | Potency [28] | outcome [29] | outcome [30] | outcome [31] | outcome [32] | outcome [33] | outcome [34] | outcome [35] | outcome [36] | outcome [37] | outcome [38] | outcome [39] | outcome [40] | outcome [41] | outcome [42] | Potency [43] | outcome [44]
active: Potency [2] 47.6 µM | activity change, negative = cytotoxicity [5] -109%
